Screening data (PubChem BioAssay)
KKLEB cytotox: counter-screen for CF NF-kB inhibitors: cytotoxicity; actives 0.36% (n = 360,000); activity change (cytotoxicity), % at 5 µM; KKLEB CF airway cells viability, ATPlite luminescence, overnight; active compounds read low; cells stimulated with P. aeruginosa culture filtrate;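 active means corrected activity change at or below -50% at 5 µM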
PAX8 reporter: inhibitors of PAX8 transcriptional activity in RMG-I cells; RMG-I TPO-luciferase reporter, SteadyGlo, 24 h; inhibition, % at 12.6 µM; actives 1.2% (n = 360,000); AID 652154;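 active means mean replicate inhibition at least 60% with every replicate also reaching 60%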;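 further: luciferase light reporting Pax8 driven TPO promoter activity; plate controls were median of neutral control wells for no effect and mitoxantrone controls for full effect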
CF NFkB block: cystic fibrosis NF-kB activation inhibition; KKLEB NF-kB-GFP reporter, PAF-induced, GFP fluorescence overnight; inhibition, % at 5 µM; actives 0.86% (n = 360,000);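 active means at least 50% inhibition at 5 µM, scaled per plate between neutral and stimulator controls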;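 further: PAF is a Pseudomonas aeruginosa culture filtrate used as stimulus; plate controls were PAF-stimulated DMSO wells for no effect and unstimulated DMSO wells for full effect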
EWS-Fli block: blocks EWS/Fli oncoprotein-driven transcription; AID 651661; actives 0.67% (n = 350,000); inhibition, % at 12.6 µM; A673 NR0B1-luciferase reporter, viability-normalised;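 active means mean inhibition of at least 50% after viability correction, with every replicate also passing that limit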;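 further: firefly luciferase signal divided by Alamar Blue viability fluorescence both relative to DMSO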
Shn3 inh set2: inhibitors of Schnurri-3 3'UTR reporter in osteoblasts; Clone20 osteoblast Shn3 3'UTR firefly luciferase, 24 h; AID 588674; actives 0.52% (n = 360,000); inhibition, % at 12.5 µM;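 active means mean inhibition of at least 75% with every replicate also reaching 75%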;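 further: 0% = median of neutral control wells and 100% = pilot-screen positive control compound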
LGR2 inh: blocks bursicon-induced cAMP signaling via Drosophila LGR2 | HEK293 LGR2, CRE-luciferase, bursicon-stimulated, 4 h | inhibition, % at 9.99 µM | actives 0.35% (n = 380,000) | AID 720647;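 active means drop in luminescence signal, shown as inhibition above about 50% in the replicate tests, limit read from the data, passing the limit was not always enough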;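 further: agonist challenge used bursicon conditioned medium at about half maximal strength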
CF NFkB conf: CF NF-kB inhibition confirmation, single concentration. shares compounds with CF NFkB block. actives 64% (n = 1,300). AID 602472. inhibition, % at 5 µM. KKLEB CF airway cells, PAF-induced NF-kB-GFP fluorescence, overnight; in the data active means inhibition above about 40%;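 further: stimulus PAF is a Pseudomonas aeruginosa filtrate and not platelet activating factor; plate controls were DMSO wells with stimulus for no effect and unstimulated DMSO wells for full effect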
DNA binder FP: binds DNA displacing acridine orange; shares compounds with EWS-Fli block; salmon sperm DNA acridine orange fluorescence polarization; AC35, µM (top dose mostly 68 µM), without a hit: at the highest dose activity change, negative = DNA binding; actives 2% (n = 640);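 active means fitted curve reaches a 35% signal fall AC35 below twice the sample's top valid tested dose, actives reach about 48 µM in these data; inactive means the rest, including activity in the rising direction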;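 further: lower polarization ratio signals compound binding to DNA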
* = called active by the depositor; nt = no result given. Sampled rows, rich in hits. Any-hit rate of the full collection: about 2%.

SMILES	KKLEB cytotox	PAX8 reporter	CF NFkB block	EWS-Fli block	Shn3 inh set2	LGR2 inh	DNA binder FP	others
CC12CC(=O)C3C(CCC4CC(=O)C=CC43C)C1CCC2=O (stereo unspecified)	19	-4	66*	-6	8	15	nt	CF NFkB conf=5
COC(=O)C[C@@H]1CC[C@H]2NC[C@@H](O)COC[C@@H]2O1	nt	-13	nt	-3	nt	7	nt
CCOC(=O)[C@]12Cc3ccccc3[C@H]1N(C)C(=O)c1cc(OC)ccc12	nt	-11	nt	3	nt	28	nt
Cc1ccc(-c2cc(-c3ccccc3)cc(-c3ccccc3)[n+]2-c2ccccc2C(=O)O)cc1	-9	77*	-16	21	-18	-2	nt
O=C(Cc1ccccn1)N1CCCCN2[C@H](CO)[C@@H](c3ccc(-c4ccccc4F)cc3)[C@@H]2C1	nt	44	nt	26	nt	7	nt
CCN1[C@@H]2c3ccc(-c4cccc(OC)c4)c(=O)n3C[C@H]1[C@H](CO)[C@H]2C(=O)OC	nt	-6	nt	2	nt	-13	nt
C[C@@H]1O[C@@H](O[C@@H]2C=C3CCC4C(CC[C@]5(C)[C@@H](c6ccc(=O)oc6)CC[C@]45O)[C@@]3(C)CC2)[C@H](O)[C@H](O)[C@H]1O (stereo partly specified)	-62*	110*	88*	71*	-2	0	2%
O=C(CN1CCOCC1)c1cccc2ccccc12	-9	6	6	nt	-8	nt	nt
CCOC(=O)C(NC(=O)C(Cc1ccc(N(CCCl)CCCl)cc1)NC(C)=O)C(C)C (stereo unspecified)	-9	2	-14	6	-6	6	nt
O=C1NC(=S)NC(=O)C1=Cc1cccn1-c1ccc(O)cc1	2	32	26	71*	16	nt	0%
COC(=O)[C@H]1[C@H](CO)[C@H]2Cn3c(ccc(-c4ccccc4F)c3=O)[C@@H]1N2C(C)=O	nt	7	nt	-3	nt	-7	nt
O=C(Cc1ccccc1)N1CC2(C1)[C@H](c1ccccc1)[C@@H](CO)N2Cc1cccc(Cl)c1	nt	30	nt	1	nt	-8	nt
CC(=O)OC1CC(OC2C(O)CC(OC3C(O)CC(OC4CCC5(C)C(CCC6C5CCC5(C)C(C7=CC(=O)OC7)CCC65O)C4)OC3C)OC2C)OC(C)C1OC1OC(CO)C(O)C(O)C1O (stereo unspecified)	-58*	102*	82*	53*	1	86*	-17%
O=C(Cc1ccccc1)N1CCCCN2[C@H](CO)[C@@H](c3ccc(-c4ccccc4)cc3)[C@@H]2C1	nt	-7	nt	nt	nt	18	nt
C[C@H]1CCCC(=O)CCC/C=C/c2cc(O)cc(O)c2C(=O)O1	10	26	51*	10	10	34	nt	CF NFkB conf=58*
CCCCn1c(=O)c(C(=O)Nc2ccccc2C)c(O)c2ccccc21	8	nt	-2	nt	25	nt	nt
Cc1c(C(=O)c2cccc3ccccc23)c2cccc3c2n1[C@H](CN1CCOCC1)CO3	-7	101*	55*	-8	14	24	nt	CF NFkB conf=64*
Cc1cccc(S(=O)(=O)N2[C@@H]3c4ccc(-c5ccncc5)c(=O)n4C[C@H]2[C@H](CO)[C@H]3C(=O)O)c1	nt	4	nt	-1	nt	-13	nt
O=C(O)[C@H]1[C@H](CO)[C@H]2Cn3c(ccc(-c4ccccc4F)c3=O)[C@@H]1N2C(=O)Nc1ccccc1	nt	nt	nt	-1	nt	9	nt
C[C@@H]1O[C@@H](O[C@@H]2C=C3CC[C@@H]4C(CC[C@]5(C)[C@@H](c6ccc(=O)oc6)CC[C@]45O)[C@@]3(C)CC2)[C@H](O)[C@H](O)[C@H]1O (stereo partly specified)	-76*	108*	89*	71*	3	86*	-10%
COc1cc2c(c(OC)c1O)-c1ccc(OC)c(=O)cc1C(NC(=O)C(F)(F)F)CC2 (stereo unspecified)	-23	80*	51*	37	20	6	nt	CF NFkB conf=87*
CCC(c1nnnn1-c1ccc(OC)cc1)N1CCC(n2c(=O)[nH]c3ccccc32)CC1 (stereo unspecified)	8	8	-2	-14	9	-1	nt
O=C(Cc1cccnc1)N1CCCCN2[C@H](CO)[C@@H](c3ccc(C#CC4CCCC4)cc3)[C@H]2C1	nt	1	nt	0	nt	-12	nt
CC(=O)O[C@@]12CO[C@@H]1C[C@H](O)[C@@]1(C)C(=O)[C@H](O)C3=C(C)[C@@H](O)C[C@@](O)([C@@H](OC(=O)c4ccccc4)C12)C3(C)C (stereo partly specified)	-2	nt	8	-10	-3	9	nt
C[C@@H]1O[C@@H](O[C@H]2C[C@@H](O)[C@]3(CO)[C@H]4[C@H](O)C[C@]5(C)[C@@H](C6COC(=O)C6)CC[C@]5(O)[C@@H]4CC[C@]3(O)C2)[C@H](O)[C@H](O)[C@H]1O (stereo partly specified)	-21	105*	63*	70*	-3	81*	-1%
SMILES	KKLEB cytotox	PAX8 reporter	CF NFkB block	EWS-Fli block	Shn3 inh set2	LGR2 inh	DNA binder FP	others
COC1C(C)OC(OC2CC(C)(O)Cc3cc4c(c(O)c32)C(=O)c2c(O)cc3c(c2C4=O)OC2OC3(C)C(O)C(N(C)C)C2O)C(OC)C1(C)OC (stereo unspecified)	4	nt	2	56*	3	20	1.3µM*
COc1ccc(CC(=O)N2CCN(C)CC2)cc1	-23	nt	14	nt	-16	nt	nt
COC(=O)[C@H]1[C@H](CO)[C@H]2Cn3c(ccc(-c4ccccc4F)c3=O)[C@@H]1N2CC1CCCC1	nt	nt	nt	66*	nt	-1	-10%
CN1[C@@H]2Cn3c(cccc3=O)[C@H]1[C@@H](C(=O)NCC1CC1)[C@@H]2CO	nt	-8	nt	-5	nt	-12	nt
CC1OC(OC2CC(O)C3(CO)C4C(O)CC5(C)C(C6=CC(=O)OC6)CCC5(O)C4CCC3(O)C2)C(O)C(O)C1O (stereo unspecified)	-51*	nt	91*	68*	-10	90*	5%
CC=Cc1ccc2n(c1=O)C[C@H]1[C@H](CO)[C@@H](C(=O)OC)[C@@H]2N1CC1CCCC1 (mixture of isomers)	nt	nt	nt	-5	nt	-2	nt
CCCN1[C@@H]2c3ccc(-c4cccc(OC)c4)c(=O)n3C[C@H]1[C@H](CO)[C@H]2C(=O)OC	nt	nt	nt	-2	nt	-8	nt
